Results: the supplement of paper PMC6555819

How the values were obtained:
Test in all cases: PBM binding z-score (relative to random genomic background probes); higher = stronger binding; sequences stand for … in GC…GCGATTGACAGCGTAGAATGAAGG
[1] = system: RARb homodimer (NR concentration 270 nM)
Procedure, shortened: (§1)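 Binding buffer was PBS pH 7.4 with 2% milk, 0.02% Triton X-100, 1 mM DTT, 0.2 mg/mL BSA and 0.4 mg/ml salmon testes DNA. In it, ligand-free nuclear receptor dimers were incubated 1 h on custom Agilent 4×180K protein-binding microarrays carrying double-stranded probes. Antibodies against each partner (one per run) detected binding, and z-scores were calculated against random background probes after regression normalization of scanned fluorescence.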

[2] = system: RARg:RXRa (NR concentration 270 nM, RXRa partner concentration 90 nM)
Procedure, shortened: as §1

[3] = system: RARg homodimer (NR concentration 270 nM)
Procedure, shortened: as §1

[4] = system: RXRa DBDmut IVT, anti-RXR (DBD mutation: RXRa K156A/R161A, NR concentration 90 nM)
Procedure, shortened: as §1

[5] = system: RXRa homodimer (NR concentration 180 nM)
Procedure, shortened: as §1

[6] = system: THRa:RXRa (NR concentration 90 nM, RXRa partner concentration 90 nM)
Procedure, shortened: as §1

[7] = system: THRa homodimer (NR concentration 90 nM)
Procedure, shortened: as §1

[8] = system: VDR homodimer (NR concentration 270 nM)
Procedure, shortened: as §1

| Sequence | PBM binding z-score [1] | PBM binding z-score [2] | PBM binding z-score [3] | PBM binding z-score [4] | PBM binding z-score [5] | PBM binding z-score [6] | PBM binding z-score [7] | PBM binding z-score [8] |
| --- | --- | --- | --- | --- | --- | --- | --- | --- |
| CCTGCTAGGTCATGGTGAGCTAATCTACAGTATG | 2.8 | 3.83 | 4.17 | 1.72 | 2.52 | 2.82 | 0.878 | -0.0752 |
| ACAGACAGGTGAGTGAAGGTAACTCCGCTGGACG | 0.202 | 0.0663 | 0.259 | -0.475 | 0.41 | 1.29 | -0.349 | -0.537 |
| TCTAGTTAGTCAAAGGTCACACACTCGAAATGCG | 4.84 | 6.12 | 5.68 | 2.03 | 7.09 | 3.97 | 1.9 | 2.57 |
| TATACAGGGTCAAACGCCAGAGTACGAATGTCGA | 3.44 | 5.93 | 5.27 | 3.62 | 6.88 | 3.56 | 0.861 | 4.28 |
| TAGCCTAGGTCATTGGGCCACTATAGTACGCATC | 3.11 | 3.84 | 4.24 | 1.92 | 2.97 | 2.87 | 1.3 | 1.77 |
| TGTCAAAGTTCAAAGGTAACGTGAGTATCCACAC | 4.01 | 6.45 | 6.06 | 4.32 | 7.77 | 3.39 | -0.326 | 4.31 |
| CCTACTGGGCCAAAGCTCATTGATTCCAATGCTC | -0.417 | -0.161 | -0.172 | -0.0907 | -0.521 | -0.58 | -0.358 | -0.874 |
